Compounds with a hit are over-represented: about 7.5% of the library has one in this group of screens.
KinaseGlo FLuc = counter-screen: inhibitors of Kinase-Glo firefly luciferase. 0.28% of 200,000 active. Q27757. Potency, µM (top dose mostly 38.3 µM), without a hit: top-dose activity change, negative = inhibition, most hits filed as inhibitors. Kinase-Glo luciferase, ATP luminescence, 8 min; note: % is set by controls: 0 for no effect and ±100 for the full control effect; nearly all actives have a fitted effect of over 60% in size
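Light output from Kinase-Glo luciferase with luciferin and 10 uM ATP in 50 mM imidazole pH 7.2, KCl, MgCl2, Tween 20, BSA; compound pin-delivered, 8-min ambient incubation, then luminescence read.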
SMN2 splice up = enhancers of SMN2 splice variant expression; HEK293 SMN2-luciferase splicing reporter, luminescence, 30-36 h; Potency, µM (series often up to 46.1 µM), without a hit: at the highest dose activity change, positive = activation, most hits filed as activators; 2.8% of 210,000 active; AID 1458; note: % of control where 0% means no effect; nearly all actives have a fitted effect of over 55% in size
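HEK293 cells carry an SMN2 […]–luciferase reporter in which exon 7 inclusion puts luciferase in frame. Cells were plated 10-12 h before compound addition, then incubated 30-36 h at 37C. ONE-Glo luminescence was read; sodium butyrate at 4.5 mM final served as control.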
Rab9 prom act = activates the Rab9 promoter. Huh7 Rab9 promoter-luciferase reporter, luminescence, 24 h. AID 485297. Potency, µM (highest dose often 9.22 µM), inactives show at the top dose activation, negative = inhibition, usual class: activators. 2.8% of 320,000 active; note: % of control where 0% means no effect; nearly all actives have a fitted effect of over 60% in size
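Huh7 cells stably carrying Rab9 promoter–luciferase reporter, plated 1500 cells/well, compound added after 2 h and incubated 24 h at 37 °C; luciferase luminescence then read after 10 min with detection reagent.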
ELG1 genotox = genotoxicity induction in ELG1-luciferase HEK293T cells; Potency, µM (highest dose often 46 µM), for inactives: at the top dose activity change, positive = activation, actives largely listed as activators; HEK293T ELG1-luciferase reporter, luminescence, 16 h; AID 504466; 1.3% of 330,000 active; note: % of control where 0% means no effect; nearly all actives have a fitted effect of over 60% in size
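Cells (2,000/well) expressing the ELG1-luciferase fusion are dosed by pin tool and kept 16 hr at 37 °C, 5% CO2. Signal comes from ONE-Glo luciferase reagent after 30 min at room temperature.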
NPC1 prom act = activators of NPC1 promoter | Huh7 NPC1 promoter luciferase reporter, 24 h | Potency, µM (highest dose often 9.22 µM), for the others: at the top dose activation, most hits filed as activators | 2.4% of 320,000 active | AID 485313; note: % of control where 0% means no effect; nearly all actives have a fitted effect of over 60% in size
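Luminescence read-out of NPC1 promoter-driven luciferase in stably transfected Huh7 cells; compounds delivered in DMSO and left 24 h at 37C, 5% CO2, qHTS titration format.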
FLuc counter = counter-screen for miR-21 project: firefly luciferase inhibitors or activators; P08659; Potency, µM (titrated, usually from 57.5 µM), for the others: at the top dose activity change, negative = inhibition, most hits filed as inhibitors; 6.9% of 360,000 active; purified FLuc, Km substrates, luminescence inhibition; AID 588342;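 note: plate controls were vehicle for no effect and reference inhibitor for full effect; nearly all actives have a fitted effect of over 55% in size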
Target sequence (P08659 whole entry, looked up): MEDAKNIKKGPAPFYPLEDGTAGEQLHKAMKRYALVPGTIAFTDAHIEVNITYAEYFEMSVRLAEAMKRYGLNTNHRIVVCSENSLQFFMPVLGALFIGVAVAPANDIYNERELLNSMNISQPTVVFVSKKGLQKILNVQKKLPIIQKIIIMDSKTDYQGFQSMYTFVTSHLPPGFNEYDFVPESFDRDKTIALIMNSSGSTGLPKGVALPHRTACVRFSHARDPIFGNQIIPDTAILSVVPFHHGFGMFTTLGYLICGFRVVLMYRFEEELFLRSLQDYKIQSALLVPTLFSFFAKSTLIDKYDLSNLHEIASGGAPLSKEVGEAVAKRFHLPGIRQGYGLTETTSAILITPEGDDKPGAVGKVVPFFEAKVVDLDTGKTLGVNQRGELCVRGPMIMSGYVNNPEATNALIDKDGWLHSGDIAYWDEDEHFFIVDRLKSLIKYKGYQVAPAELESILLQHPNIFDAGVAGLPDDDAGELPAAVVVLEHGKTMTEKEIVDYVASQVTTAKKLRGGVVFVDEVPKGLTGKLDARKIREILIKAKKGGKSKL
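Purified P. pyralis luciferase (10nM final) with 10uM D-luciferin and 10uM ATP (Km levels) in 50mM Tris acetate pH 7.5, 10mM Mg acetate, 0.01% Tween-20, 0.05% BSA; qHTS 6-point titration, ~60 µM downward; luminescence read.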
An asterisk follows results filed as active; ? = inconclusive; . = no result given; [ ] = another dose, or the depositor's remark. Calls come from the whole dose curve; as a rule, active = well fitted curve in the direction sought with a large enough effect; inconclusive = small, poorly fitted or top-dose-only effect, or another doubt; inactive = no such curve, though single readings can be large; an effect the other way counts as inactive or inconclusive. Potency is the fitted concentration of half-maximal effect.

SMILES | KinaseGlo FLuc | SMN2 splice up | Rab9 prom act | ELG1 genotox | NPC1 prom act | FLuc counter
NS(=O)(=O)c1ccc(NC(=O)COC(=O)c2ccc(Cl)cc2[N+](=O)[O-])cc1 | . | . | 0% | -2% | -1% | -1%
COc1ccccc1-c1cc2ccccc2[nH]1 | 1% | 13µM* | ? | ? | 30% | 15µM*
CC1CCCCC1NC(=O)CSc1nnc(COc2ccccc2Cl)o1 (stereo unspecified) | -1% | 7% | 3% | 1% | 3% | 21µM*
Cc1cc(C(=O)OCC(N)=O)c(C)n1-c1ccccc1 | 1% | ? | 17% | 16% | 16% | ?
Cc1cccc(Cl)c1NNC(=O)Nc1c([N+](=O)[O-])c(C)nn1C | . | . | -3% | -2% | 0% | 4%
Cc1ccc2oc3c(c(=O)c2c1)C(c1ccc(OCC(N)=O)cc1)N(Cc1ccc2c(c1)OCO2)C3=O (stereo unspecified) | . | -2% | . | . | . | 2%
COc1ccc(NC(=O)c2cccs2)c([N+](=O)[O-])c1 | -6% | 20% | 4µM* | ? | ? | ?
Cc1nonc1NC(=O)c1oc2ccc(F)cc2c1C | . | . | ? | 14% | ? | -1%
Cn1c(SCc2ccc(F)cc2)nc2ccc(C(=O)NCc3cccc(Cl)c3)cc21 | . | 5% | . | . | . | -5%
c1ccc2c(CSc3nnc(-c4ccncc4)o3)cccc2c1 | -4% | -28% | -1% | -1% | -5% | -12%
CCOc1nc(-c2ccccc2)ccc1-c1noc(-c2ccncc2)n1 | 2% | 22% | 3% | 3% | 0% | -2%
COc1cc(NC(=O)CSc2ncnc3scc(-c4ccccc4)c23)c(C(=O)O)cc1OC | 1% | 20% | -5% | 2% | 0% | 15µM*
CCOc1ccc(C(=O)Nc2ccc(-c3cc4ccccc4oc3=O)cc2)cc1Br | . | 1% | . | . | . | -4%
CCOC(=O)/C(C#N)=C\c1c(OCC)n(CC)c2ccccc12 | 4% | -15% | 1% | -5% | 1% | 3%
CCC(=NCc1ccccc1)c1c(C(F)(F)F)[nH]n(-c2nc3ccccc3s2)c1=O | -1% | -2% | 3% | ? | 20% | 12µM*
Cc1cc(C)c2cc(C(=O)Nc3ccccc3)[nH]c2c1 | . | . | 3.2µM* | ? | 4.5µM* | ?
COc1cc(/C=C2/C(=O)NN(c3cccc(Cl)c3)C2=O)cc(OC)c1O | . | . | 0% | 9% | 1% | 21µM*
Cc1ccccc1/C=N/N1CCN(c2ccccc2)CC1 | 1% | ? | 17% | 17% | 21% | 17µM*
COc1cccc(OCc2ccc(Cl)cc2)c1C#N | . | . | 0.56µM* | ? | 0.71µM* | 0.54µM*
COc1ccccc1NC(=O)c1ccccc1NS(C)(=O)=O | -1% | -6% | -6%[1.84 µM] | -6% | -1% | 1%
CCC(=O)Nc1nc2nc(-c3ccccc3)cc(=O)n2[nH]1 | . | . | 7% | 0% | 1% | ?
CSc1nncn1/N=C/c1ccc([N+](=O)[O-])cc1 | 1% | 8% | -4% | 0% | -6% | -3%
COc1cc(CNC(=O)c2ccc3nc(Cc4ccccc4)oc3c2)cc(OC)c1OC | . | . | . | . | . | 0%
N#CC(C(=O)Nc1cccc(Cl)c1)=C1Nc2ccccc2N1 | 2% | 27% | 2% | 4% | 11% | 4%
CCOC(=O)N1CCc2c(sc3c2c(=O)n(CCc2ccccc2)c(=O)n3Cc2cc(C)ccc2C)C1 | . | 2% | . | . | . | -1%
SMILES | KinaseGlo FLuc | SMN2 splice up | Rab9 prom act | ELG1 genotox | NPC1 prom act | FLuc counter
CN(C)CCCNS(=O)(=O)c1cc(Cl)c(Cl)cc1Cl | . | . | 1% | 0% | -1% | 1%
O=C(N/N=C/C(Cl)=C\c1ccccc1)c1cnccn1 | -6% | 13% | 22% | ? | 21% | 11µM*
CCc1ccc(CNC(=O)C2CCN(C(=O)c3ccc(-n4ccc5ccccc54)s3)CC2)cc1 | . | . | . | . | . | -12%
COc1ccc(-c2nc3ccccc3c(=O)o2)cc1OC | -6% | 7% | 17% | 10% | 10% | 8.5µM*
O=C(Nc1ccc(NC(=O)c2ccco2)c(Cl)c1)c1ccc2c(c1)OCCO2 | . | . | 4µM* | 11% | ? | 0.48µM*
CC1CCc2c(sc(NC(=O)c3ccccc3C(=O)O)c2C#N)C1 (stereo unspecified) | 1% | . | ? | ? | ? | 21µM*
CC(=O)N1CCc2cc(S(=O)(=O)NC(Cc3ccccc3)C(=O)Nc3cccc(C)c3)ccc21 (stereo unspecified) | . | -36% | . | . | . | -14%
Cc1oc2ncn(C)c(=O)c2c1C(=O)NCc1ccccc1 | . | . | . | . | . | -6%
O=C(O)c1cc(/C=C/c2ccc(N3CCOCC3)c([N+](=O)[O-])c2)nc2ccccc12 | . | . | ? | ? | ? | 1.2µM*
S=c1[nH]nc(-c2ccco2)n1/N=C/C(Cl)=C/c1ccccc1 | . | . | 1.6µM* | ? | 3.5µM* | ?
CCOc1ccc(Nc2nc(Cc3nnc(SCC(=O)O)o3)cs2)cc1 | -3% | 4% | 4% | -4% | 13% | 8.5µM*
Fc1ccc(-c2cc3nc4c(c(N5CCOCC5)n3n2)CCCC4)cc1 | 7% | -16% | -2% | -3% | -2% | 21µM*
Cc1ccc(OCC(=O)NNC(=S)NC(=O)C2CC2)c(C)c1 | . | . | -8% | 8% | -5% | 13µM*
O=C(NCCCN1CCCC1=O)C1CCC(CNS(=O)(=O)c2ccc(Cl)cc2)CC1 (stereo unspecified) | . | . | -11% | 1% | 0% | 0%
CCOc1ccc(OCC)c(NC(=O)c2cc3ccccn3n2)c1 | . | . | . | . | . | -15%
COc1ccc(-c2ccc(NC(=O)c3ccc(Br)o3)cc2)nn1 | . | . | 1.1µM* | 2.1µM* | 2µM* | ?
Cc1ccc(NS(=O)(=O)c2ccc3oc(=O)c4ncn(C)c4c3c2)cc1C | . | 7% | . | . | . | -4%
Cc1cc(N2CCOCC2)nc2ccc(NC(=O)CCC(=O)N3CCC(C)CC3)cc12 | . | . | 4.5µM* | 7% | ? | 12µM*
COc1ccc(-c2nnc(SCC(=O)c3ccc(NC(C)=O)cc3)o2)cc1OC | . | . | . | . | . | 1%
Cc1nn(-c2ccc(N3CCCCC3)nn2)c(C)c1CCC(=O)Nc1ccc(F)cc1 | . | . | ? | 6% | ? | 13µM*
CC(C)Oc1cccc(-c2cc(C(=O)NC(=S)N(C)c3ccccc3C(=O)O)c3ccccc3n2)c1 | 0% | 18% | -1% | 3% | 1% | 2.7µM*
O=C(Nc1ccc(Cl)c(Cl)c1)Nc1nccs1 | . | . | 14% | -1% | -18% | 13µM*
Cc1cc(/C=C2\SC(=S)NC2=O)c(C)[nH]1 | 2% | 19% | 9% | ? | 8% | 11µM*
CCn1cc2nc(SCc3ccccc3F)n(Cc3ccc(C)cc3)c(=O)c2n1 | . | . | . | . | . | -11%
C=CC[C@H](CC(=O)N[C@H](CO)Cc1ccccc1)C(=O)N[C@@H](COC(=O)[C@H](CC=C)CC(=O)OC(C)(C)C)Cc1c[nH]c2ccccc12 | . | . | . | -5% | . | .
